Here are results for 14 compounds from paper PMC5540273 (PLoS ONE, 2017).
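Also: KINOMEscan kinase panel screen.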

This assay deals with FLT1. The following applies: concentration: 1 μM, replicates: in singlicate; n = 1.
For the compound `Cl.Oc1cccc(Nc2ccnc3cc(-c4ccncc4)ccc23)c1` [GW494601], the “%Inh” value was 94.4%.
The result for `CCc1nc(-c2cccc(C)c2)c(-c2ccnc(NCc3ccccc3)c2)s1` reads 0%; that for `CN(C(=O)c1ccc(-c2cc(-c3c[nH]nc3-c3ccccn3)ccn2)cc1)C1CCOCC1` [GW810083], 41%; that for `O=C(NOCC1CC1)c1ccc(F)c(F)c1Nc1ccc(I)cc1Cl`, 10%.
On to `N#Cc1ccc(-c2cc(-c3c[nH]nc3-c3ccccn3)ccn2)cc1` [GW693028], for which the “%Inh” value was determined as 0%.
With `CN1c2ccc(CNc3ccc(F)cc3)cc2-c2c(cnn2C)S1(=O)=O`, the “%Inh” value is given as 0%.
The result for `O=c1cc(N2CCOCC2)nc2n(Cc3cccc(C(F)(F)F)c3)ccn12` [GSK2297543] reads 17%.
The result for `O=C(NCCNc1ccnc(Nc2ccc(F)cc2)n1)Nc1ccccc1F` [GSK1379880] reads 4%; that for `COc1cc2c(cc1OC[C@@H](O)CO)ncc1c3ccc(C#N)cc3[nH]c21`, 0%.
The value for `CCCCCc1nc2c(N)ncnc2n1CCCCC` [SKF-97255] was 0%.
On to `O=C(Nc1cccc(-c2nn3ncccc3c2-c2ccnc(Nc3cccc(C(F)(F)F)c3)n2)c1)c1c(F)cccc1F` [GSK299495], for which the “%Inh” value worked out at 91.5%.
For `O=c1cc(N2CCOCC2)nc2n(Cc3cccc4ccccc34)ccn12` [GSK2333389], the “%Inh” value was 30%.
As for `Cc1c(Cn2c(C)nn3c(=O)cc(N4CCOC(C)C4)nc23)cccc1C(F)(F)F` (centres unmarked) [GSK2344444], the “%Inh” value stood at 25%.
The value for `O=C1NC(=O)C(N2CCc3ccccc32)=C1c1cccc(Cl)c1` [SB-408010] was 11%.
